High-throughput results deposited in PubChem BioAssay by Broad Institute.
NSD2 inh = blocks human histone methyltransferase NSD2; NSD2 peptide methylation, AlphaScreen, 120 min; AID 743445; inhibition, % at 12.5 µM; O96028; hit rate 0.54% among 310,000; in the data active = inhibition above about 50%
Target sequence (O96028 whole entry, looked up): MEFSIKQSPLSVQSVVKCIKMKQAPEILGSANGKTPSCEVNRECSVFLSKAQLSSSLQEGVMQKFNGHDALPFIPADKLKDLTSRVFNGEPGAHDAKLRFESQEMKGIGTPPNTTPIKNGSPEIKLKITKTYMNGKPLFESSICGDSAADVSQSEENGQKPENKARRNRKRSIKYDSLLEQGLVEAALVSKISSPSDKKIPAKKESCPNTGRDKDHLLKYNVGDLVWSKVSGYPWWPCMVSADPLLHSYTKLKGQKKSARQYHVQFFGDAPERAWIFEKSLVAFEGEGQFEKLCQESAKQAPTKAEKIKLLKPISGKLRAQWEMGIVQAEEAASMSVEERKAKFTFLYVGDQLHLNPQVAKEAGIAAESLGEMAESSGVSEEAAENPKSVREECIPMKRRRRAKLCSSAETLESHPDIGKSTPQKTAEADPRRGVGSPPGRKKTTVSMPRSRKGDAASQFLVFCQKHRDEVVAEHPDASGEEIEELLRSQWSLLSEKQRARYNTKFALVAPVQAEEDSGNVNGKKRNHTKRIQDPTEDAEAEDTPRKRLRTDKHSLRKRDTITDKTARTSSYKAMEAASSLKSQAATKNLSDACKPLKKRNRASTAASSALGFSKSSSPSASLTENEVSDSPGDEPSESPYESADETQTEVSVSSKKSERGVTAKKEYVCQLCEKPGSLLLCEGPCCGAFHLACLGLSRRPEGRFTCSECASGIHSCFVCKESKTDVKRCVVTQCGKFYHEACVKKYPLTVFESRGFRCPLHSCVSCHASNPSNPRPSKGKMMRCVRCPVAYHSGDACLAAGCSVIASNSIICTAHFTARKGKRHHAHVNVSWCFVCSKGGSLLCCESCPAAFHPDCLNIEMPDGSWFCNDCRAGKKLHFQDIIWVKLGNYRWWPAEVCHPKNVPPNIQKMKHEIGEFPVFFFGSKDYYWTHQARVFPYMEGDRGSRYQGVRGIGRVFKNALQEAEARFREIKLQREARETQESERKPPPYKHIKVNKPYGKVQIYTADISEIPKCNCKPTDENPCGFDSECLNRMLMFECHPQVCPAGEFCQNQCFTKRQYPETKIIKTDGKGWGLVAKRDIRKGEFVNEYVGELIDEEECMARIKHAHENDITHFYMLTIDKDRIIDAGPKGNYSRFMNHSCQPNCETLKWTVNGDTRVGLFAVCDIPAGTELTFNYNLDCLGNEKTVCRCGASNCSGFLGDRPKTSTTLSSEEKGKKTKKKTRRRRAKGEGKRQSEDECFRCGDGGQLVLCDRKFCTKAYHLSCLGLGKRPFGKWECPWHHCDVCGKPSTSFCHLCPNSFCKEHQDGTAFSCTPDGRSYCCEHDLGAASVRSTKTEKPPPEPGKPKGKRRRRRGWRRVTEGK
CDK5 p35 inh = inhibitors of human CDK5/p35 kinase. AID 488839. Q00535+Q15078. inhibition, % at 10 µM. hit rate 0.01% among 330,000. Recombinant CDK5/p35, ADP-Glo luminescence, 60 min;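 active = highest replicate inhibition of at least 50% and at least 75% of replicates reaching 50%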;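 also: plate controls were DMSO neutral control for no effect and GW8510 at 10 µM for full effect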
ALR H2O2 inh = inhibitors of human sulfhydryl oxidase ALR; purified ALR, DTT oxidation, H2O2 HRP-luminol luminescence; inhibition, % (test concentration not listed); hit rate 3.8% among 290,000; AID 485317;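 active = mean replicate inhibition above about 79%, with every replicate also reaching it, limit read from the data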
Glyco luc inh = blocks N-linked glycosylation in D54 reporter cells; D54 ERlucT glycosylation luciferase reporter, 24 h; percent of 100 nM tunicamycin response; reporter increase, % at 12.5 µM; hit rate 0.23% among 360,000;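 active = mean luciferase reporter signal, scaled so untreated is 0 and the glycosylation-blocking control 100, at or above a set limit in every replicate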;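 also: luciferase carries N-glycosylation sites so blocking glycosylation raises the light; 0% = median of neutral control wells and 100% = median of 100 nM tunicamycin wells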
Mot1-301 SUMO = SUMOylation pathway inhibition by Mot1-301 growth rescue. S. cerevisiae Mot1-301 growth rescue, ATP luminescence, 38.5C; percent above DMSO median, 100 means doubled. growth rescue, % at 18.8 µM. hit rate 1% among 320,000. AID 2716;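 active = every valid replicate shows activation above 250% relative to neutral control wells; inactive = the rest, any valid replicate at or below 250%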;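 also: OY570 slx delta 5 strain wells were the positive control but not used for scaling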
Casp6 inh = inhibitors of human caspase-6; P55212; inhibition, % at 12.5 µM; hit rate 0.53% among 350,000; purified caspase-6, Z-VEID-R110 cleavage fluorescence;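 active = mean inhibition across replicates at least about 35%, with every replicate also reaching that limit, limit read from the data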;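 also: 0% = median of neutral control wells and 100% = no fluorescence left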
Mot1 SUMO dose = SUMO pathway inhibitors in yeast Mot1-301 growth. shares compounds with Mot1-301 SUMO. S. cerevisiae Mot1-301 galactose growth, ATP luminescence, 24 h; -100 = growth of slx-deleted rescue strain. growth activity, percent, % at 42 µM. AID 493004. 2,300 tested, under 10 active;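 active = Signal drops as the depositor expects, and the fitted half-maximal dose is no more than ten times the top valid tested dose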;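 also: more negative values mean stronger growth rescue toward the control strain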
Starred values were filed as active, the others as inactive; · = not tested or not shown; + = active, no number. Hits are enriched below; roughly 3.9% of the tested compounds scored in any of these assays.

SMILES	NSD2 inh	CDK5 p35 inh	ALR H2O2 inh	Glyco luc inh	Mot1-301 SUMO	Casp6 inh	Mot1 SUMO dose
O=C(Cc1cccnc1)N[C@@H]1CC[C@@H](CCn2cc(Cc3ccccc3)nn2)O[C@@H]1CO	·	·	·	·	·	2	·
CNC[C@@H]1Oc2c(NC(=O)c3nc4ccccc4s3)cccc2C(=O)N([C@H](C)CO)C[C@@H]1C	·	·	·	·	·	-1	·
O=C(C[C@H]1CC[C@H](NC(=O)c2ccc3c(c2)OCO3)[C@@H](CO)O1)NC1Cc2ccccc2C1	·	·	·	·	·	-2	·
CCOc1ccc(-c2c(C(=O)N/N=C/c3ccncc3)nnn2-c2nonc2N)cc1	-3	·	-4	3	396*	-8	1
COC(=O)c1sc2ccccc2c1NC(=O)c1ccc(S(=O)(=O)N2CCCC(C)C2)cc1 (configuration not stated)	-4	-1	-2	-2	511*	·	0
O=C(COC(=O)C1COc2ccccc2O1)NC1CCS(=O)(=O)C1 (configuration not stated)	-1	1	-4	2	473*	3	0
O=C(O)c1cccc(S(=O)(=O)Nc2ccc3c(c2)OCO3)c1	0	-3	-12	4	-11	·	·
CCOc1ccc(/C=N/NS(=O)(=O)c2ccc(C)cc2)cc1OC	-3	-1	49	-1	+	-2	2
O=C(CCl)N(Cc1cc(=O)[nH]c2ccccc12)c1ccccc1	13	-1	96*	-4	491*	21	0
CC1(C)CC(=O)C(CC2CCCCC2=O)C(=O)C1 (configuration not stated)	-2	-1	-8	-1	575*	0	0
C[C@H](CO)N1C[C@H](C)[C@@H](CN(C)C)Oc2cc(-c3ccc(F)cc3)ccc2S1(=O)=O	·	·	·	·	·	-1	·
C[C@H](CO)N1C[C@H](C)[C@H](CN(C)C(=O)Nc2cccc3ccccc23)Oc2ncc(C#Cc3cccc(F)c3)cc2C1=O	·	·	·	·	·	3	·
CCS(=O)(=O)NCC[C@H]1CC[C@H](NC(=O)C2CCOCC2)[C@H](CO)O1	·	·	·	·	·	2	·
C/C(CC(=O)Nc1cccc(Cl)c1Cl)=N\NC(=O)c1ccccc1C	1	1	-4	-1	452*	-5	0
CC(=O)NCCCC[C@@H]1NC(=O)[C@@H]2C[C@H](C(=O)NCc3ccc(F)cc3)[C@H](c3ccc(O)cc3)N2C1=O	·	·	·	·	·	3	·
C[C@H](NC(=O)[C@@H]1[C@@H](CO)[C@@H]2Cn3c(ccc(-c4ccccc4)c3=O)[C@H]1N2C)c1ccccc1	·	·	·	·	·	0	·
C(=N\Nc1ccc2nncn2n1)/c1ccccn1	-9	0	31	-5	499*	1	0
Cc1ccc(-c2ccc(/C=N/n3cnnc3)o2)cc1	1	1	0	3	505*	-3	-1
CC(=O)Nc1ccc(C(=O)NCCCOC(C)C)cc1	·	-2	·	1	798*	-4	0
COc1cccc(-c2nc(CSCC(=O)N3CCc4ccccc43)c(C)o2)c1	1	0	44	0	21	·	·
COCCN(C(=O)CSc1nnc(-c2ccc(C)cc2)n1N)c1c(N)n(Cc2ccccc2)c(=O)[nH]c1=O	-1	-2	-6	5	516*	-3	0
CO[C@@H]1CN(C)C(=O)c2ccc(NC(=O)C3CCCCC3)cc2OC[C@H](C)N(Cc2nccs2)C[C@H]1C	·	·	·	·	·	0	·
O=C(C[C@H]1C=C[C@H](NS(=O)(=O)c2ccc(F)cc2)[C@@H](CO)O1)N1CCC(Cc2ccccc2)CC1	·	·	·	·	·	-4	·
Cc1ccc(/C=N/NC(=O)NC23CC4CC(CC(C4)C2)C3)o1	2	1	-20	-1	743*	6	-1
CCOC(=O)c1cc(-c2cc(OC)c(OC)c(OC)c2)nc2c1c(=O)[nH]c(=O)n2Cc1ccccc1	-1	-2	-2	10	62	2	·
C=CCN1c2ccccc2[C@]23C[C@@H](C(=O)OC)N=C2NC(C(=O)OC)=C(C(=O)OC)[C@H]13	·	2	10	5	834*	-1	-1
